Experimental data published in PubChem BioAssay (NCATS).
Results filed as inconclusive are left out. Activity calls are given as the source filed them. Calls come from the whole dose curve; as a rule, active = well fitted curve in the direction sought with a large enough effect; inconclusive = small, poorly fitted or top-dose-only effect, or another doubt; inactive = no such curve, though single readings can be large; an effect the other way counts as inactive or inconclusive.

Columns and labels:
[1] = biological target: Phospholipid hydroperoxide glutathione peroxidase GPX4 (Homo sapiens) (UniProt P36969); assay: Primary qHTS Assay for Inhibitors of Recombinant Selenoprotein Glutathione Peroxidase 4 (GPX4) (AID 1845192); note: nearly all actives have a fitted effect of over 65% in size
Sequence of Phospholipid hydroperoxide glutathione peroxidase GPX4 (Homo sapiens) (P36969 whole entry, looked up): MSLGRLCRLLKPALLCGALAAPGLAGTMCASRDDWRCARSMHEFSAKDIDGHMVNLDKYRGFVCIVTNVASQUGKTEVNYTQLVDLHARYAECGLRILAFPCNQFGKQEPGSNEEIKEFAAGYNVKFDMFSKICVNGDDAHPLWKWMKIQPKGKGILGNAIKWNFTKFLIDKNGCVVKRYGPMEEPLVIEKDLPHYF
Method in brief: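 NADPH consumption, followed by fluorescence at 340/450 nm between 0 and 15 min, reports GPX4 activity via coupled glutathione reductase (100 nM). Enzyme 200 nM was pre-exposed to compound 30 min; 0.5 mM cumene hydroperoxide and 1 mM GSH served as substrates.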

[2] = biological target: Luciferin 4-monooxygenase (Photinus pyralis) (UniProt P08659); assay: Primary firefly luciferase (FLuc) qHTS assay for identification of artifact compounds. (AID 1845220); note: nearly all actives have a fitted effect of over 60% in size
Method in brief: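 Cell-free, 1536-well qHTS. Buffer pH 7.6 with 0.01% Tween-20 and 0.05% BSA; 10 uM D-luciferin, 10 uM ATP; 10 nM P. pyralis luciferase; luminescence after 5 min.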

[3] = test system: Nanoluciferase (engineered Oplophorus gracilirostris luciferase); assay: Primary Nanoluciferase (NLuc) qHTS assay for identification of artifact compounds. (AID 1845222); note: series mostly up to about 54 µM
Method in brief: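 Compounds are pinned into diluted (1:55) conditioned medium of NLuc-expressing S16 cells and held 15 min at room temperature protected from light. Nano-Glo substrate follows, and luminescence is read 5 min later.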

[4] = Primary redox qHTS assay for identification of artifact compounds. (AID 1845223)
Method in brief: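 Amplex Red (25 uM) and HRP (250 mU/mL) in HBSS, with compounds for 15 min, then 250 uM DTT for 30 min, room temperature, dark. Fluorescence 525/598 nm read; normalized to DMSO and 10 uM DA3003; Hill fit.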

[5] = Primary fluorescence-based thiol-reactive (MSTI) qHTS assay for identification of artifact compounds. (AID 1845221); note: nearly all actives have a fitted effect of over 65% in size; note: potency is the fitted concentration of half-maximal effect
Method in brief: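 A multi-concentration qHTS design tested compounds against 4 uM MSTI, pH 7.4 phosphate-buffered saline. Plates were protected from light for 1 h at room temperature before imaging fluorescence.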

[6] = biological target: Cytochrome P450 3A4 (Homo sapiens) (UniProt P08684); assay: qHTS for inhibitors of CYP3A4 against the NCATS DSHEA and TCM libraries (AID 1919971);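 note: inhibition lowers luminescence from luciferin made by CYP3A4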
Sequence of Cytochrome P450 3A4 (Homo sapiens) (P08684 whole entry, looked up, canonical isoform): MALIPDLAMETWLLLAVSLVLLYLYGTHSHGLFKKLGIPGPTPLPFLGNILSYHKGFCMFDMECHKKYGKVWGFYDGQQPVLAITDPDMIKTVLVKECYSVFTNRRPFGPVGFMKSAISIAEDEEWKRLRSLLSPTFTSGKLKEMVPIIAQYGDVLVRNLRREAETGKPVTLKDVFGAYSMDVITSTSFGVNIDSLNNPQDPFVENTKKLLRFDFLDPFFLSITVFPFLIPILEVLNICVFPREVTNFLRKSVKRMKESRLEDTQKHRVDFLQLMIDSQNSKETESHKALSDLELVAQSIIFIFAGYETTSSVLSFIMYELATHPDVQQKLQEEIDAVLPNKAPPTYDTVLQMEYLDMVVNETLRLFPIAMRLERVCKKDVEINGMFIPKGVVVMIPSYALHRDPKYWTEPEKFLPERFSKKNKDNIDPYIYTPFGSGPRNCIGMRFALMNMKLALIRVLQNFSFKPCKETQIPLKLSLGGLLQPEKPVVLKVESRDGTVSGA
Method in brief: (§1)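 Read-out is luminescence after P450-Glo detection (30 min, RT). Before that: 15 min compound–enzyme preincubation, then 30-45 min reaction with 1x NADPH regeneration solution, substrate concentration isoform-specific.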

[7] = biological target: Cytochrome P450 2D6 (Homo sapiens) (UniProt P10635); assay: qHTS for inhibitors of CYP2D6 against the NCATS DSHEA and TCM libraries (AID 1919972)
Sequence of Cytochrome P450 2D6 (Homo sapiens) (P10635 whole entry, looked up): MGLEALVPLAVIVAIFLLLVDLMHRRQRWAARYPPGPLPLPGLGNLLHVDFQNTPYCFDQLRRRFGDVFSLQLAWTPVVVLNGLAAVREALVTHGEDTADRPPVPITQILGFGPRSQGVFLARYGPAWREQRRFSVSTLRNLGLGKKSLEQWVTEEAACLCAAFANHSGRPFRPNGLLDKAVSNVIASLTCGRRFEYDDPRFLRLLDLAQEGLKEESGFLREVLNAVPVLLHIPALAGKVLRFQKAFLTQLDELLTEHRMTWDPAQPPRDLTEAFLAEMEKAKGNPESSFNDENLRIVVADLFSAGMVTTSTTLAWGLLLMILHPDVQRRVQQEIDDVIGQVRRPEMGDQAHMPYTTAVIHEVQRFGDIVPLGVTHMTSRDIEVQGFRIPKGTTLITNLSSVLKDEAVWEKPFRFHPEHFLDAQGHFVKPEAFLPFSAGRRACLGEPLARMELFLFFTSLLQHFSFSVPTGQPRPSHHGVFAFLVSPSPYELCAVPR
Source text: (§2) Assay Development and Screening Technology Laboratory (ADST)
(§3) National Center for Advancing Translational Sciences (NCATS), Rockville, MD
(§4) National Institute of Health (NIH), Bethesda, Maryland
(§5) Dietary Supplements and Natural Products have minor oversight of their safety and efficacy. We assembled a collection of Dietary Supplements and Natural Products (DSNP) as well as Traditional Chinese Medicinal (TCM) Plant extracts, which were screened against an in vitro panel of assays, including a liver cytochrome p450 enzyme panel, CAR/PXR signaling pathways, and P-gp transporter assays, to assess their activity. This pipeline facilitated the interrogation of Natural Product-Drug Interaction (NaPDI) through prominent metabolizing pathways. In addition, we compared the activity profiles of the DSNP/TCM substances with those of an approved drug collection. Many of the approved drugs have well-annotated mechanisms of action (MOA) while the MOAs for most of the DSNP and TCM samples remain unknown. Based on the premise that compounds with similar activity profiles tend to share similar targets or MOA, we clustered the library activity profiles to identify overlap with the NCATS Pharmaceutical Collection to predict the MOAs of the DSNP/TCM substances. Overall, we highlight four significant bioactivity profiles (measured by p-values) as examples of this prediction. To assess broad cytotoxicity, we employed screening against a HepG2 cell line. In addition, transporter-mediated drug interactions are utilized in the characterization of DDIs using a P-glycoprotein (P-gp) assays. To profile potential P-gp activity, a differential cell viability was measured against two cell lines: a parental KB-3-1 human cervical adenocarcinoma cell line and the drug-resistant subline KB-8-5-11 that overexpresses P-gp.
(§6) To this end, we profiled both collections for potential CAR and/or PXR activity, employing a previously published 1536-well qHTS assay.
(§7) [1] Lee TD, et al. A High-Throughput Screen of a Library of Therapeutics Identifies Cytotoxic Substrates of P-glycoprotein. Mol Pharmacol. Nov 2019;96(5):629-640. doi:10.1124/mol.119.115964
(§8) PROTOCOL TABLE (as described by Inglese J, Shamu CE and Guy RK. 2007)
(§9) SEQUENCE No. (e.g., 1, 2, 3, etc.); […] (e.g., Cells, Incubation, Reagent, etc.); VALUE; DESCRIPTION.
(§10) 1; Reagent; 2 uL; cytochrome P450 enzyme and luciferin substrate or buffer only, white solid-bottom Greiner plate.
(§11) 2; Compounds and control; 16 nL; Kalypsis pintool (Wako USA) equipped with a 1536-well pin head to transfer to the assay plates.
(§12) 3; Incubation; 15 min; room temperature.
(§13) 4; Reagent; 2 uL; nicotinamide adenine dinucleotide phosphate (NADPH).
(§14) 5; Incubation; 30 - 45 min; room temperature in the dark.
(§15) 6; Reagent; 4 uL; P450-Glo assay detection reagent.
(§16) 7; Centrifuge; 1000 RPM; 15 seconds.
(§17) 8; Incubation; 30 min; room temperature.
(§18) 9; Read; Luminescence; ViewLux plate reader.
(§19) NOTES (numbers refer to Sequence numbers above)
(§20) 1. A 2 uL mixture of corresponding enzymes and luciferin substrate (final concentrations CYP enzyme-specific and pro-luciferin substrate-specific) or minus-enzyme (assay buffer conditions supplied by the manufacturer for respective enzyme isoform; typically, 100 mM KPO4) and luciferin substrate were dispensed using a BioRAPTR FRD (Beckman Coulter, Brea, CA) into columns of a 1536-well white solid-bottom medium binding plate (Greiner Bio-One, Monroe, NC). Five isoforms of cytochrome P450 were used (CYP1A2, CYP2C9, CYP2C19, CYP2D6, and CYP3A4).
2. Substances (final concentrations of most substances ranged from 19.5 nM to […] uM) and controls (CYP-specific) were transferred (16 nL) via pintool (Wako Automation, Richmond, VA). Intraplate controls furafylline (CYP1A2), sulfaphenazole (CYP2C9), ketoconazole (CYP2C19), quinidine (CYP2D6), and ketoconazole (CYP3A4) were used correspondingly.
(§21) 3. Assay plates were incubated at room temperature for 15 min.
4-5. […]

[8] = biological target: Cytochrome P450 2C9 (Homo sapiens) (UniProt P11712); assay: qHTS for inhibitors of CYP2C9 against the NCATS DSHEA and TCM libraries (AID 1919973);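 note: luminogenic pro-luciferin CYP2C9 substrate turned into luciferin with NADPH regeneration; series mostly up to about 34 µM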
Sequence of Cytochrome P450 2C9 (Homo sapiens) (P11712 whole entry, looked up): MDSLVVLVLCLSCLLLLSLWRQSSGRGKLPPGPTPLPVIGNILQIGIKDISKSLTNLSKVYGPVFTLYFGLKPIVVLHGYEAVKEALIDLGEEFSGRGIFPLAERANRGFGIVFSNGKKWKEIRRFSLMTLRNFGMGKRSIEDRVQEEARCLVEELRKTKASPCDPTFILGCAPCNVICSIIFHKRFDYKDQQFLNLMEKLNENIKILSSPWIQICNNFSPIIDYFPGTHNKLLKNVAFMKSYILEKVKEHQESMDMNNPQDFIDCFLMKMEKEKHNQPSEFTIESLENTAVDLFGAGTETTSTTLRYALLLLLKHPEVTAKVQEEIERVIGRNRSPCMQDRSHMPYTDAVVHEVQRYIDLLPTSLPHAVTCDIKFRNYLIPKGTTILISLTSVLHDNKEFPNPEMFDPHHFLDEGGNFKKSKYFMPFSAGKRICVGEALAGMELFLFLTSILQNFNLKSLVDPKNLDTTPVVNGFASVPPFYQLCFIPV
Source text: as §2, §3, §4, §5, §6, §7, §8, §9, §10, §11, §12, §13, §14, §15, §16, §17, §18, §19, §20
2. Substances (final concentrations of most substances ranged from 19.5 nM to 39.8 uM) and controls (CYP-specific) were transferred (16 nL) via pintool (Wako Automation, Richmond, VA). Intraplate controls furafylline (CYP1A2), sulfaphenazole (CYP2C9), ketoconazole (CYP2C19), quinidine (CYP2D6), and ketoconazole (CYP3A4) were used correspondingly.
as §21
4-5. […]

[9] = biological target: Cytochrome P450 2C19 (Homo sapiens) (UniProt P33261); assay: qHTS for inhibitors of CYP2C19 against the NCATS DSHEA and TCM libraries (AID 1919974);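 note: luminescence from luciferin released by CYP2C19 oxidation of a pro-luciferin substrate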
Sequence of Cytochrome P450 2C19 (Homo sapiens) (P33261 whole entry, looked up): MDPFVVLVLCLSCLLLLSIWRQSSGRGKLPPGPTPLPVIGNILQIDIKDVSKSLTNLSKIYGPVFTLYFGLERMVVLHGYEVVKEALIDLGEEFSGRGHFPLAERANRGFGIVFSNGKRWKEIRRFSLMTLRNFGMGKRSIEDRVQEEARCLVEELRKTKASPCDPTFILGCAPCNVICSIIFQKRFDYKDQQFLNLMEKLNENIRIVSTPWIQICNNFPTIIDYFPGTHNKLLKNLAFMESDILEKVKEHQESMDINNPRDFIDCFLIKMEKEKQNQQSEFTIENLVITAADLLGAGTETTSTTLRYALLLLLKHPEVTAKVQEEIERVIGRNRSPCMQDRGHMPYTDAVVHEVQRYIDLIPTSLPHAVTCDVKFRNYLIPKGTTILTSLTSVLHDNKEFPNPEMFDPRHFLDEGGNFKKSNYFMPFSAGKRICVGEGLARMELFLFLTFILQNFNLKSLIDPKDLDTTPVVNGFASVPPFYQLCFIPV
Method in brief: as §1

[10] = KB-3-1 P-gp reporter qHTS against the NCATS DSHEA and TCM libraries (AID 1919975)
Method in brief: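 Cell viability by CellTiter-Glo luminescence following ~72 h compound exposure (concentration-response). Uses parental, non-P-gp-overexpressing KB-3-1 line, 500 cells/well in DMEM/10% FBS, attached ~4 h before dosing.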

Measured: Potency

C=C(C)C(=O)O[C@H]1C[C@@](C)(OC(C)=O)[C@@]2(O)CC[C@@](C)(O)[C@H](OC(C)=O)[C@@]23OC(=O)C(COC)=C13
inactive: [1] | [2] | [3] | [4]

CC(=O)c1c(C)cc(O)cc1O[C@@H]1O[C@H](CO)[C@@H](O)[C@H](O)[C@H]1O
inactive: [1] | [2] | [3] | [4]

CC(=O)N(O)CCCCCN1C(=O)CCC1=O
inactive: [1] | [2] | [3] | [4]

COc1ccc(C2=CC(=O)OC2Cc2ccc(O)cc2)c(O)c1 (stereo not given)
inactive: [1] | [2] | [3] | [4]

COc1cc2c(cc1O)C1(OC)Cc3ccc4c(c3C1N(C)CC2)OCO4 (stereo not given)
inactive: [1] | [2] | [3] | [4]

COc1ccc2c3c1O[C@H]1C[C@@H](O)C=C[C@@]31CCN(C)C2
inactive: [1] | [2] | [3] | [4]

CCOC(=O)c1c(C)nn(-c2cccc([N+](=O)[O-])c2)c1C
inactive: [1] | [2] | [3] | [4]

COc1cc2c(cc1O)C1(Cc3ccc4c(c3C1=O)OCO4)N(C)CC2 (stereo not given)
inactive: [1] | [2] | [3] | [4]

CC(/C=C/C1(O)C(C)(C)CC(O)CC1(C)O)OC1OC(CO)C(O)C(O)C1O (stereo not given)
inactive: [1] | [2] | [3] | [4]

COc1cc(C2Oc3c(O)cc(CCCO)cc3C2CO)ccc1O[C@H]1O[C@H](C)[C@@H](O)[C@H](O)[C@@H]1O (stereo not given in full)
inactive: [1] | [2] | [3] | [4]

O=C1CC(c2ccc([N+](=O)[O-])cc2)=NN1c1ccccc1
inactive: [1] | [2] | [3] | [4]

C=C1CCC2C(OC(=O)C2(O)COC(C)=O)C2C(=C)C(O)CC12 (stereo not given)
inactive: [1] | [2] | [3] | [4]

O=C1[C@H](O[C@@H]2O[C@H](CO)[C@@H](O)[C@H](O)[C@H]2O)Oc2ccccc2N1O
inactive: [1] | [2] | [3] | [4]

CC1(C)CC[C@]2(C(=O)O)CC[C@]3(C)C(=CCC4[C@@]5(C)CCC(O[C@@H]6OC[C@H](O)[C@H](O)[C@H]6O[C@@H]6O[C@H](CO)[C@@H](O)[C@H](O)[C@H]6O)[C@@](C)(CO)C5CC[C@]43C)[C@@H]2C1 (stereo not given in full)
inactive: [1] | [2] | [3] | [4]

CC(C)(O)/C=C1/C(=O)C(C)(C)C(=O)C(C)(C)C1(O)O[C@@H]1O[C@H](COC(=O)c2cc(O)c(O)c(O)c2)[C@@H](O)[C@H](O)[C@H]1O (stereo not given in full)
inactive: [2] | [3] | [4]
active: [5] 707 nM

CCc1cc2c(=O)c(-c3nc4ccccc4s3)coc2c(CN2CCCCC2)c1O
inactive: [1] | [2] | [4]

COc1ccc2c(c1)OC[C@]1(O)c3cc4c(cc3O[C@H]21)OCO4
inactive: [1] | [2] | [3] | [4]

COc1ccc(/C=C/C(=O)O[C@@H]2[C@@H](O)[C@H](C)O[C@@H](OC3C4C=COC(O[C@@H]5O[C@H](CO)[C@@H](O)[C@H](O)[C@H]5O)C4C4(CO)OC34)[C@@H]2O)cc1OC (stereo not given in full)
inactive: [1] | [2] | [3] | [4]

CN(C)C/C=C/C(=O)Nc1ccc(C(=O)Nc2cccc(Nc3ncc(Cl)c(-c4c[nH]c5ccccc45)n3)c2)cc1
inactive: [2] | [5] | [3]

COc1cccc(-c2ccc([C@@H](Oc3cc(-c4ccc(C[C@H](N)C(=O)O)cc4)nc(N)n3)C(F)(F)F)cc2)c1
inactive: [2] | [5] | [3] | [4]

C/C=C/C=C/C=C/C(=O)O[C@@H]1C=C(CO)C(O)(C(=O)O)[C@@]2(C)CCCC(C)(C)[C@H]12 (stereo not given in full)
inactive: [2] | [5] | [3]

CCCCCCCC(=O)O
inactive: [1] | [6] | [7] | [8] | [9] | [10]

COc1ccc([C@H]2Cc3cccc(O)c3C(=O)O2)cc1
inactive: [1] | [5] | [3] | [4]

CC1(C)CC[C@]2(C(=O)O[C@@H]3O[C@H](CO)[C@@H](O)[C@H](O)[C@H]3O)CC[C@]3(C)C(=CCC4[C@@]5(C)C[C@@H](O)[C@H](O)[C@@](C)(CO)C5CC[C@]43C)C2C1 (stereo not given in full)
inactive: [2] | [5] | [3]

C[C@H]1CC[C@@]2(OC1)O[C@H]1CC3C4CC=C5C[C@H](O)C[C@@H](O[C@@H]6O[C@@H](C)[C@H](O)[C@@H](O)[C@H]6O[C@@H]6O[C@@H](C)[C@H](O)[C@@H](O)[C@H]6O)[C@]5(C)C4CC[C@]3(C)[C@H]1[C@@H]2C (stereo not given in full)
inactive: [2] | [5] | [3] | [4]

COc1cc(NC(=O)c2ccccn2)ccc1Cl
inactive: [1] | [5] | [3] | [4]

CNC(=O)Nc1ccc(OC)c(NC(=O)NC(=O)c2cc(F)c(F)cc2Cl)c1
inactive: [1] | [2] | [4]
